LGR2 inh = blocks bursicon-induced cAMP signaling via Drosophila LGR2; AID 720647; HEK293 LGR2, CRE-luciferase, bursicon-stimulated, 4 h; hit rate 0.35% among 380,000; inhibition, % at 9.99 µM;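 active = drop in luminescence signal, shown as inhibition above about 50% in the replicate tests, limit read from the data, passing the limit was not always enough; inconclusive = probably only some replicates passing the limit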;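 note: agonist challenge used bursicon conditioned medium at about half maximal strength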
RAD52 anneal inh = RAD52 (human) annealing inhibition | P43351 | recombinant RAD52 DNA annealing, FRET fluorescence | inhibition, % at 18.7 µM | hit rate 0.46% among 360,000;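 active = every replicate showing at least 50% inhibition; inconclusive = mean inhibition at least 50% but not in every replicate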
Target sequence (P43351 whole entry, looked up): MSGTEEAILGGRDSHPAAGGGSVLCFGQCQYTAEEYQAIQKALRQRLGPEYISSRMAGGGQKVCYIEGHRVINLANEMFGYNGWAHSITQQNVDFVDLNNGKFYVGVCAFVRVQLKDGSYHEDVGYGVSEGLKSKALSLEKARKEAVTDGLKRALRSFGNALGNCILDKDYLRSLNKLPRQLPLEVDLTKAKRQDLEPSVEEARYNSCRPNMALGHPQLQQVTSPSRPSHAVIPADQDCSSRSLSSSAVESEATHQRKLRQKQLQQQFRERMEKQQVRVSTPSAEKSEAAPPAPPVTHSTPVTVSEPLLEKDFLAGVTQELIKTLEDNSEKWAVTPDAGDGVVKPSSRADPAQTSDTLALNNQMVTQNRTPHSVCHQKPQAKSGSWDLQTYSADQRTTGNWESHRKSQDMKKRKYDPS
EWS-Fli inh = EWS/Fli transcriptional activity inhibition; A673 NR0B1-luciferase reporter, viability-normalised; inhibition, % at 12.6 µM; hit rate 0.67% among 350,000;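 active = mean inhibition of at least 50% after viability correction, with every replicate also passing that limit; inconclusive = mean reaches 50% but only one of two replicates passes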;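 note: firefly luciferase signal divided by Alamar Blue viability fluorescence both relative to DMSO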
GSIS activator = primary screen for activators of insulin secretion dependent on glucose, INS-1E cells, GLuc reporter luminescence; INS-1E GLuc reporter insulin secretion, 2-3 h; activation, % at 16.6 µM; hit rate 0.61% among 370,000;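 active = lowest replicate activation of at least 40%, so every replicate reaches that level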;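 note: 0% = median of neutral control wells and 100% = median of IBMX positive control wells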
RAD54 inh = blocks human RAD54 Holliday junction branch migration; Q92698; FAM/BHQ fluorescence; inhibition, % at 10.4 µM; hit rate 0.14% among 360,000;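 active = mean normalized replicate activity at least 40 and at least half of replicates scoring 40 or more; inconclusive = only one of the two criteria met; inactive = mean below 40 and under half of replicates reaching 40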;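 note: 0% = median of neutral control wells and 100% = median of positive control wells; inhibitors cause a drop in the FAM fluorescence signal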
CFTR F508del cor = CFTR F508del correction in bronchial cells | AID 720511 | hit rate 0.36% among 350,000 | activity (quench increase), % at 7.58 µM | CFBE cells, YFP halide quenching; stimulated with forskolin plus potentiator P3; % fluorescence drop versus neutral controls;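 active = mean added fluorescence quench of at least 8% versus neutral control, with both replicates also reaching 8%; inconclusive = only one of the mean or replicate conditions met; inactive = mean below 8% and not both replicates reaching 8%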;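 note: cells transiently co-express mutant CFTR-F508del with the halide-sensitive YFP; corrector assay measuring rescue of mutant channel to the surface after 24 h compound exposure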
Active calls of the source: *; ? = inconclusive; / = no result shown; ! = not active in a repeat. A selection: hits, their analogues and other compounds. The true share with any hit is near 1.8%.

SMILES	LGR2 inh	RAD52 anneal inh	EWS-Fli inh	GSIS activator	RAD54 inh	CFTR F508del cor
COC1=C(C)C(=O)C2=C(C1=O)C1C3CC4=C(C(=O)C(OC)=C(C)C4=O)C(CNC(=O)C(C)=O)N3C(C#N)C(C2)N1C (centres undefined)	97*	0	32	/	/	3
C=CCN(Cc1ccc(OC)c(OC)c1)C(=O)N1CCOCC1	-1	-6	1	53*	-22	0
COc1ccc2[nH]c(=O)c(CN(CCO)C(=O)c3ccccc3F)cc2c1	-14	-3	/	67*	10	/
COC(=O)c1cc(=O)n(C2CC2)c(=NC2CC2)s1	-4	/	/	76*	/	/
Cc1ccccc1-c1ccc(C2[C@H]3CNC[C@@H]2N3C(=O)Nc2ccc(Cl)cc2)cc1 (some centres undefined)	-13	/	-2	-15	/	-2
C[C@@H]1O[C@@H](O[C@H]2[C@H](Oc3cc(O)c4c(c3)O[C@H](c3ccc(O)cc3)CC4=O)O[C@H](CO)[C@@H](O)[C@@H]2O)[C@H](O)[C@H](O)[C@H]1O	-6	3	-6	/	1	-1
Cc1cccc(NC(=O)CN2C(=O)S/C(=C\C(=O)Nc3ccc(Cl)cc3)C2=O)c1	14	/	/	199*	10	/
CC(CCc1ccccc1)NC(=O)CSc1ccccc1 (centres undefined)	-24	/	/	6	/	/
COC(=O)C[C@@H]1CC[C@H]2[C@H](COc3ccc(NC(=O)Nc4cccc(Cl)c4)cc3C(=O)N2C)O1	16	-30	?	-4	-7	0
CCC(=O)N1[C@H](CO)[C@H](c2ccc(-c3ccccc3)cc2)[C@H]1CN(CC)C(C)=O	10	-18	-7	1	0	1
CC(CCc1ccccc1)NC(=O)Cc1ccc([N+](=O)[O-])cc1 (centres undefined)	4	-7	6	-3	-5	/
COc1ccccc1CCn1cnc(-c2ccc(F)cc2)c1CC(C)C	48	-18	28	120*	/	4
Nc1cccc(N2C(=O)c3cccc4c(N)ccc(c34)C2=O)c1	-5	-132	-8	-3	-430	5
COc1ccc(-c2noc(-c3csc([C@@H]4C[C@H](O)[C@@H](CO)O4)n3)n2)cc1OC	-13	0	-104	/	-2	-2
CNc1nc(Nc2ccc(Br)cc2)nc(N)c1[N+](=O)[O-]	-20	/	/	50*	/	/
CN(C)C(=O)c1ccc(-c2ccc(C3[C@@H]4CN(S(=O)(=O)c5ccc(F)cc5)C[C@H]3N4)cc2)cc1 (some centres undefined)	4	5	11	2	/	1
CCCNC(=S)N1CCC(C(=O)c2ccc(Cl)cc2)CC1	5	-4	13	/	1	-2
COc1ccccc1N(CC(=O)NC1CCCC1)S(=O)(=O)c1ccc(C)cc1	18	-3	3	8	10	3
COc1cc2c(cc1OC)C(CSc1ccccc1C(=O)O)=NC(C)(C)C2	-28	-46	5	41*	/	7
C[C@@H]1CCCCO[C@@H](CN(C)CC2CCCCC2)[C@@H](C)CN([C@H](C)CO)C(=O)c2cc(NC(=O)Nc3ccc(C(F)(F)F)cc3)ccc2O1	-11	6	-11	-8	7	3
COC(=O)c1cc(C)nc2c1C(=O)C(=O)C=C2N1CCOCC1	60*	13	73*	8	9	-4
CCn1nc(C(=O)Nc2ccc3nc(C)sc3c2)c2ccccc2c1=O	-10	/	/	53*	-13	/
CC(=O)Nc1cccc(-c2ccnc3c2CC(C(=O)NCc2cccs2)O3)c1 (centres undefined)	18	7	72*	-4	-13	4
COc1cc2c(C(=O)N3CCN(c4ccccc4C)CC3)c(C)oc2cc1Br	/	/	/	/	-5	/
C[C@H]1CN([C@@H](C)CO)C(=O)Cc2cc(NS(=O)(=O)c3ccc(F)cc3)ccc2O[C@@H]1CN(C)C(=O)Nc1ccc2c(c1)OCO2	17	/	-3	7	/	-2
SMILES	LGR2 inh	RAD52 anneal inh	EWS-Fli inh	GSIS activator	RAD54 inh	CFTR F508del cor
CCCNC(=O)N(C)C[C@@H]1Oc2ncc(-c3ccc(C(=O)N(C)C)cc3)cc2C(=O)N([C@H](C)CO)C[C@H]1C	2	-13	-5	2	-4	0
Cn1nnnc1Sc1ncnc2scc(-c3ccccc3Br)c12	20	-24	3	23	-4	-7
Cc1noc(C)c1NC(=O)Nc1ccc2c(c1)C(=O)N([C@H](C)CO)C[C@H](C)[C@@H](CN(C)S(=O)(=O)c1ccc(F)cc1)OCCCC[C@H](C)O2	-7	-4	0	-4	-7	4
Cc1cc(C(=O)NCc2ccco2)sc1C	-13	-31	-12	-7	6	-6
CCc1nn2c(=O)cc(COc3ccc(NC(=O)c4ccco4)cc3)nc2s1	6	-35	/	2	-16	0
C[C@H](CO)N1C[C@H](C)[C@H](CN(C)CC2CC2)OCCCC[C@H](C)Oc2ccc(NC(=O)Nc3ccc4c(c3)OCO4)cc2C1=O	/	55*	/	/	17	-3
O=C(C1CC1)N1C[C@@H]2N[C@H](C1)C2c1ccc(-c2cccc(F)c2)cc1 (some centres undefined)	61*!	/	6	5	/	2
Cc1cc(C)c(NC(=O)C(C)(C)C)c(Cl)c1	/	/	/	/	2	/
CCOc1ccc(CCNC(=O)COC(=O)c2cccc(N(C)C)c2)cc1OCC	-73	-14	-54	52*	/	-1
CCCCCCN1C[C@H](n2cc(COC(=O)c3ccccc3)nn2)[C@@H](O)C[C@@H]1c1ccccc1	3	-8	-9	1	0	-1
CCOC(=O)c1cc(CC)sc1NC(=O)COC(=O)c1cnccn1	-20	-5	-4	69*	4	6
COC(=O)c1c(-c2ccc(C)cc2)csc1NC(=O)c1c(-c2ccccc2)noc1C	/	-23	-14	/	/	8.5*
COc1ccc(-n2c(C)cc(C3=NNC(=NC4CC4)SC3)c2C)cc1	-10	39	10	-2	/	0
Cc1ccc(NC(=O)CSc2n[nH]c(-c3ccncc3)n2)c(C)c1	-8	-7	4	8	6	-2
CCCNC(=O)C1(C)CCN(C(=O)c2cccc(C(F)(F)F)c2)C1 (centres undefined)	15	-15	-1	45*	2	-2
CC1=CC(C)(C)N(C(=O)CCl)c2cc(C)ccc21	-1	-1	68*	7	12	-3
Cc1cccc(NC(=S)N(CCN(C)C)Cc2cc3cc(C)cc(C)c3[nH]c2=O)c1	8	/	/	-1	-6	/
Cc1ccc(NC(=O)COC(=O)c2cc(-c3cccs3)nn2-c2ccccc2)cc1[N+](=O)[O-]	-4	/	/	69*	-24	/
O=C(CN1C(=O)NC(Cc2c[nH]c3ccccc23)C1=O)NC1CCCCC1 (centres undefined)	7	4	7	-2	9	3
Cc1ccc(CNC(=O)Cc2ccc(-n3cccc3)cc2)cc1	-11	/	/	21	-7	/
CC(=O)Cn1ncc(Br)c(Br)c1=O	106*	5	30	53	0	-7
COc1ccc2c3c([nH]c2c1)[C@H](CO)N(C(=O)CN1CCOCC1)CC31CCN(C(=O)NC(C)C)CC1	-5	-3	-8	0	/	-2
Cc1ccc(C)c(NC(=O)CCC(=O)N/N=C/c2cc([N+](=O)[O-])ccc2O)c1	-2	-12	18	-17	-4	9.9*
Cc1ccc(C(=O)COC(=O)C2CCC2)cc1	/	/	/	/	-1	/
Cn1cc(C(=O)NCC(=O)Nc2ccccc2Br)cn1	0	-5	-1	41*	-1	0
Cc1ccc(C(=O)/C=C2\NCCNC2=O)cc1	/	/	/	/	2	/
CCC(C)(C)C1CCc2[nH]nc(C(=O)NC3CCCC3)c2C1 (centres undefined)	/	3	2	/	-9	3
CCOC(=O)[C@]12CCCC=C1N(Cc1cccc3ccccc13)C(=O)[C@H](CC(=O)NCc1cccc(C(F)(F)F)c1)C2	12	-4	-3	/	/	11*
Cc1cc(=O)[nH]c2nnc(SCC(=O)N3CC(C)OC(C)C3)n12 (centres undefined)	-13	-5	5	3	/	-1

Compound activity (PubChem BioAssay)
